These results are taken from PubChem BioAssay AID2314 (National Center for Advancing Translational Sciences (NCATS), 2010).

About 37,000 (12%) of roughly 300,000 compounds were called active. The list comes from a sample in which actives are over-represented; it also holds similar structures and randomly drawn compounds. A number with no mark means an inactive call. Cut-off read from the data, not from the text of the source: active = max response mostly above about 13% (no sharp cut-off); inactive = mostly below about 14%.

A short description of the assay: Cycloheximide Counterscreen for Small Molecule Inhibitors of Shiga Toxin. Note: read at 38.3 µM for the half of the compounds with a filed dose; 0% is about no effect. Particulars: cell reporter, cycloheximide protein synthesis inhibition counterscreen; active compounds read high.
Take `O=C(NCc1cccnc1)c1cccc(-c2cc3ccccc3oc2=O)c1`: the max response was 12.9%.
With `CC(/C=N/NC(=O)c1ccncc1)=C\c1ccco1`, the max response was 10.3%.
The figure for `Cc1nc(-c2ccc(NC(=O)c3cccs3)cc2)cs1` is 23.7% (active); for `Cc1nnc(NCCO)c2ccccc12` it is 4.14%; for `Cc1ccc(NC(=O)c2oc3ccccc3c2C)c([N+](=O)[O-])c1` it is 29.7% (active).
With `COc1ccccc1OCCNC(=O)c1cc([N+](=O)[O-])cc([N+](=O)[O-])c1` the figure was 6.58%.
For `Cc1cc(Oc2ccccc2)nc(N2CCOCC2)n1`, the max response was 11.6%.
For the compound `O=C(/C=C/c1ccccc1)c1ccccc1O`, the max response was 29.3% (active).
On to `CC(C)CNC(=S)NNC(=O)c1nn(C)cc1Cl`, for which the max response was -2.88%.
With `CC/C(=N\NC(=S)NC(C)C)c1ccc(OC(F)F)cc1`, the max response is 7.39%.
In the case of `CCc1cc(-c2nnc(SCC(=O)NC3CC3)n2C)cs1`, the max response is 5.72%.
For the compound `O=c1c2ccccc2nc(N/N=C/c2ccccc2)n1O`, the max response was 11.3%.
In the case of `Cc1nn(C)c(Oc2ccccc2)c1CCNS(=O)(=O)c1ccc(F)cc1`, the max response was -1.22%.
For the compound `Cc1cc(C)cc(NC(=O)CN2C(=O)c3ccccc3C2=O)c1`, the max response is -2.91%.
Regarding `COC(C(=O)Nc1ccc(S(=O)(=O)Nc2ccc(C)c(C)c2)cc1)c1ccccc1` (configuration not stated), the max response is -1.18%.
In the case of `C=CCn1c(CSc2nc3ccccc3s2)nnc1SCC(=O)NCc1ccco1`, the max response is 0.347%.
As for `CCN(CC)CCCNC(=S)N(CCO)Cc1cc2cc3c(cc2[nH]c1=O)OCO3`, the max response is -1.33%.
`NC(=O)N/N=C\c1cccs1`: the max response is 5.02%.
The figure for `O=c1nc(N/N=C/c2ccco2)cn[nH]1` is 35.1% (active); for `CCCSc1nc(NCc2ccco2)c2c3c(sc2n1)COC(C)(CC)C3` (configuration not stated) it is 24.2%.
Take `O=C(NC(Nc1nc2ccc([N+](=O)[O-])cc2s1)(C(F)(F)F)C(F)(F)F)c1ccccc1`: the max response is 0.792%.
For the compound `O=C(O)c1cc(S(=O)(=O)N(Cc2ccccc2)c2cccc(C(F)(F)F)c2)ccc1Cl`, the max response was -2.82%.
`CCOc1ccc(CCNC(=O)Nc2ccccc2)cc1OCC`: the max response was 6.01%.
For the compound `C/C(=N\NC(=O)OC(C)(C)C)c1ccc[nH]1`, the max response is 42.4% (active).
For the compound `Cc1cccc(N2CCN(C(=O)/C=C/c3ccco3)CC2)c1C`, the max response is 15.1% (active).
Turning to `CCN(CC)c1ccc(/C=N/NC(=O)CNC(=O)c2cccnc2)cc1`, the max response is -5.38%.
On to `CN(C)/C=C(/C(=O)c1ccc(Cl)c(Cl)c1)c1nnnn1-c1ccccc1`, for which the max response is 0.0457%.
With `Cc1ccc(-c2cc(N)on2)cc1` the figure was 21% (active).
As for `O=Cc1c(Nc2ccccc2Cl)nc2ccccn2c1=O`, the max response is -2.35%.
In the case of `Cc1cc(Cl)ccc1C(=O)C1CCCN(C(=O)c2nonc2C)C1` (configuration not stated), the max response is -0.841%.
As to `Cc1ccc(N2CC(C(=O)NCCS(=O)(=O)N3CCN(c4ccccc4)CC3)CC2=O)cc1` (configuration not stated), the max response was 1.37%.
With `Cc1n[nH]c(C)c1S(=O)(=O)N1CCCC(C(=O)Nc2ccc(Br)cc2)C1` (configuration not stated) the figure was -4.38%.
Turning to `NC(=O)CCN1CCN(S(=O)(=O)/C=C/c2ccccc2)CC1`, the max response was -9.41%.
In the case of `Nc1nnnn1/N=C/c1cccs1`, the max response is -4.55%.
With `O=C(CCNC(=O)C1CCN(S(=O)(=O)c2ccccc2)CC1)NC1CC1` the figure was 11.4%; with `CCOc1ccc(C)cc1S(=O)(=O)NC1CCCCCC1`, -2.48%; with `O=C(N/C(=C\c1ccc(O)cc1)C(=O)N1CCCCC1)c1ccccc1`, -0.421%.
On to `COc1ccc(/C=C(/NC(=O)c2ccccc2)C(=O)Nc2cccc(C(=O)O)c2)cc1`, for which the max response was -3.46%.
`COc1ccc(-n2cnnc2SCC(=O)Nc2cccc([N+](=O)[O-])c2)cc1`: the max response was -4.87%.
The figure for `CCOC(=O)C(NS(=O)(=O)c1ccc(C)cc1)(C(F)(F)F)P(=O)(OCC(C)C)OCC(C)C` (configuration not stated) is -2.77%; for `Cc1ccccc1-n1nnc2c(=O)oc3ccccc3c21` it is -0.308%.
For `CCOC(=O)NC(=O)/C(C#N)=C\c1ccccc1`, the max response is -1.84%.
The figure for `O=C(C1=C[C@H](c2coc3ccccc3c2=O)C[C@H](OCc2ccc(CO)cc2)O1)N1CCN(Cc2ccccc2)CC1` is 1.24%; for `COc1cccc(OC)c1C(=O)Nc1nnc(C(C)C)s1` it is -1.98%.
As to `O=C1CCC(=O)N(O)CCCCCNC(=O)CCC(=O)N(O)CCCCCNC(=O)CCC(=O)N(O)CCCCCN1`, the max response is -3.2%.
Regarding `O=C(Nc1ccccc1-c1nc2ccccc2[nH]c1=O)c1cccs1`, the max response was 0.926%.
Take `COc1ccc(N2CCN(S(=O)(=O)c3cc(Br)cnc3N)CC2)cc1`: the max response was -1.92%.
On to `CN(C)/C=C(/C(=O)c1ccccc1Cl)S(C)(=O)=O`, for which the max response is -0.829%.
For the compound `COc1ccc(/C=C/C(=O)NC(=S)N2CCCC(C(N)=O)C2)cc1` (configuration not stated), the max response is 12.7%.
`CN1/C(=C\C=C2\N=C(c3ccc(F)cc3)OC2=O)C(C)(C)c2ccccc21`: the max response is -1.91%.
Take `Fc1cccc(Cl)c1COc1ccc(-c2nnco2)cc1`: the max response is 24.9%.
For `CN(C)S(=O)(=O)c1cccc(NC(=O)COC(=O)C2(c3ccccc3F)CCCC2)c1`, the max response is -2.67%.
`Cc1ccc(Oc2nc(-c3ccccn3)nc3ccccc23)cc1`: the max response is 25% (active).
As for `COc1cccc(CNC(=O)COc2cc(O)c3c(c2)OC(C)(C)CC3=O)c1`, the max response was 6.81%.
For the compound `CNc1nc(-c2ccccc2)cc(-c2ccccc2)n1`, the max response is -1.91%.
Take `CN(C)/N=C/c1cn(-c2ccccc2)nc1-c1cccnc1`: the max response is 6.55%.
With `c1ccc(CCN2CN=C(Nc3nc4ccccc4o3)NC2)cc1`, the max response was 13.2%.
With `Cc1cccc(N2CCN(C(=O)c3cccc(N4C(=O)C5C6C=CC(C6)C5C4=O)c3)CC2)c1C` (configuration not stated) the figure was -6.3%; with `COc1ccc(OCc2cc(C(=O)NCC3(C)COC3)no2)c(Cl)c1`, 40.1% (active).
Regarding `O=C(Oc1cccnc1)c1cc2ccccc2oc1=O`, the max response is -1.97%.
With `Cc1nc(Nc2ccccc2F)c2nnn(Cc3ccccc3Cl)c2n1`, the max response was -1.8%.
For the compound `Cc1cccn2c(=O)c3cc(C(=O)NCCN4CCOCC4)c(=N)n(Cc4cccnc4)c3nc12`, the max response is -3.88%.
The figure for `NS(=O)(=O)c1ccc(N=Nc2c(O)[nH]c3ccc(Br)cc23)cc1` is -3.08%; for `Nc1ccc(-c2nnc(-c3ccc(-c4ccccc4)cc3)o2)cc1` it is 58% (active).
With `CCc1nc2ccc(C(=O)N3CCN(c4cccc(Cl)c4)CC3)cc2nc1CC`, the max response is -0.581%.
As to `CN(CC(=O)Nc1ccccc1C(F)(F)F)C(=O)Cc1ccccc1F`, the max response is -1.32%.
With `COC(=O)c1c(NC(=O)CCCC(=O)O)sc2c1CCCCC2` the figure was 1.25%; with `CN1C2CCC1CC(NC(=O)c1ccc([N+](=O)[O-])cc1)C2` (configuration not stated), -3.99%; with `CC(C)NC(=O)/C(C#N)=C\c1ccc(N(C)C)c(Br)c1`, 27.9% (active).
With `COC(=O)c1ccc(N2CCOCC2)c(NC(=O)c2ccc3c(c2)OCCO3)c1` the figure was 0.234%; with `Cc1cccc2nc(CSc3nc4[nH]ncc4c(=O)n3-c3cccc(Cl)c3)cc(=O)n12`, 1.41%.
As to `C=CCSc1nnc(NC(=O)c2ccc(NC(C)=O)cc2)s1`, the max response was 14.5% (active).
`CCn1nnnc1SCC(=O)Nc1ccc(N(C)C)cc1`: the max response is 25.2% (active).
As for `Cc1cccc(N(Cc2ccccc2)C(=O)c2ccccc2F)c1`, the max response is 13.7%.
For the compound `Cn1c(=O)c(Sc2ccc(Cl)cc2)c(O)c2ccccc21`, the max response was -5.19%.
In the case of `CC(=O)n1cc([C@@H]2C=C(C(=O)N3CCN(Cc4ccc5c(c4)OCO5)CC3)O[C@H](OCc3ccc(CO)cc3)C2)c2ccccc21`, the max response was 0.854%.
`O=C(C1=C(O)C(=O)N(CCOCCO)C1c1ccccn1)c1cccs1` (configuration not stated): the max response was 15.5% (active).
In the case of `Cc1ccccc1CN(c1ccc(C(=O)NCC2CCCO2)cc1)S(C)(=O)=O` (configuration not stated), the max response is -5.23%.
Regarding `COc1ccc(N2CC(C(=O)N[C@@H](C)C(=O)N3CCCCC3)CC2=O)cc1` (some centres not stated), the max response is -0.721%.
Consider `CC1CN(c2nc(-c3ccccc3)nnc2-c2ccccc2)CC(C)O1` (configuration not stated), for which the max response is -4.84%.
Take `O=c1c([N+](=O)[O-])cccn1Cc1ccc(F)cc1Cl`: the max response is -5.4%.
With `O=C(NCc1csc(-c2cccs2)n1)C1CC1`, the max response was 49.8% (active).
As for `O=C(Nc1ccc2c(c1)OCO2)c1ccc(N2C(=O)c3ccccc3C2=O)cc1`, the max response was 14.1%.
For the compound `COc1ccccc1CNC(=O)C1CCN(S(=O)(=O)c2ccc3c(c2)CC(C)N3C(=O)C2CC2)CC1` (configuration not stated), the max response is 1.43%.
With `COc1ccccc1N1CCN(c2ncnc3sc(C)c(-c4ccccc4)c23)CC1` the figure was 23.3%; with `CC(C)[C@H](NC(=O)N1CCn2c1nc1ccccc12)C(=O)NC1CC1`, 12.8% (active); with `O=S(=O)(Nc1ccccc1Br)c1cccs1`, -5.92%.
In the case of `CCN1CCCC1CNC(=O)c1cc2cc(OC)c(OC)cc2[nH]1` (configuration not stated), the max response was -3.29%.
In the case of `Cc1ccc(-c2noc(-c3ccccc3C(=O)NCC3CCCO3)n2)cc1` (configuration not stated), the max response is 27.2% (active).
For `COc1ccc(-c2nc(SCC(=O)N3CCCC3)n[nH]2)cc1`, the max response was -1.17%.
For `COC(=O)c1c(C)[nH]c(C(=O)NCCc2ccc(S(N)(=O)=O)cc2)c1C`, the max response is -10.2%.
Consider `Cc1noc(C)c1C(=O)Nc1ccccn1`, for which the max response was 7.73%.
On to `CCOC(=O)/C(C#N)=C/c1ccc(OCC(=O)Nc2ccccc2)c(OC)c1`, for which the max response was 22.6% (active).
The figure for `N#C/C(=C\c1ccc(-c2cccc([N+](=O)[O-])c2)o1)C(=O)NCCN1CCOCC1` is 2.05%; for `CCO[C@@H]1OC(C(=O)NCc2nc3ccccc3[nH]2)=C[C@H](C2CCCCC2)[C@H]1CCCO` it is -1.94%.
Consider `COc1ccccc1CCNS(=O)(=O)c1cn(C)nc1C`, for which the max response is 1.23%.
As to `O=C1C2C3C=CC(C4CC34)C2C(=O)N1c1nccs1` (configuration not stated), the max response was -4.99%.
